# Source: PubChem BioAssay
# In the library only some 11% were active in any assay of this set; here they are far more common.
# ALDH1A1 block: ALDH1A1 (human) enzyme inhibition. Purified ALDH1A1, NADH fluorescence, propionaldehyde substrate. Potency, µM (top dose mostly 75.3 µM), for the others: at the top dose activity, negative = inhibition, usual class: inhibitors. hit rate 7.3% among 220,000. AID 1030; active means well fitted inhibition curve with a large enough effect, not every such curve was filed as active; inconclusive means small, poorly fitted or top-dose-only effect, or another doubt; inactive means no such curve, though single readings can be large or run the other way;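 further: potency means the concentration at half of the fitted maximal effect; plate controls were no enzyme wells and a reference inhibitor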
# Target sequence (P00352 whole entry, looked up): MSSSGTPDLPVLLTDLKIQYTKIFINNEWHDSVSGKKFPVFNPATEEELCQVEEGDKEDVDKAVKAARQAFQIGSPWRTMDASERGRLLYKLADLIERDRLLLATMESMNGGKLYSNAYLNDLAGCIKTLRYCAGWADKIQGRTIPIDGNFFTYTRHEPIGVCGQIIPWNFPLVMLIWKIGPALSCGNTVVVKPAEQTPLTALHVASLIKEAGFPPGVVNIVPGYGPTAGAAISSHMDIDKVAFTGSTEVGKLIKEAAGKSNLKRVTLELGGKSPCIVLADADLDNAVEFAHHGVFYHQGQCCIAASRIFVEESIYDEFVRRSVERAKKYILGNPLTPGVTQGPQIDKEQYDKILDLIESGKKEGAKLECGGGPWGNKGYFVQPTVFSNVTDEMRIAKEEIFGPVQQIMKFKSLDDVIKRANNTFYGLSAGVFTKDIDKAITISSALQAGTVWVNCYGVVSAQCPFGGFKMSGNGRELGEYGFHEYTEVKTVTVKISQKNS
# HttQ103 aggreg: inhibitors of mutant huntingtin aggregate formation in PC12 cells | PC12 HttQ103-GFP aggregates, Acumen cytometry, 40 h | Potency, µM (series often up to 46.1 µM), without a hit: at the top dose activity change, negative = inhibition, most hits filed as inhibitors | hit rate 1.1% among 220,000; further: potency means the concentration at half of the fitted maximal effect; on the % scale 0 is the no-effect control and ±100 the full control effect; nearly all actives have a fitted effect of over 60% in size
#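 PC12 cells stably carrying ecdysone-inducible HTT exon 1 Q103–GFP were induced with tebufenozide (100 nM final) and treated with library compounds in titration. GFP aggregates in lysates were counted by laser scanning cytometry.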
# CBFb-RUNX1 inh: CBF-beta/RUNX1 interaction disruption; Q01196+Q13951; AlphaScreen CBFb-His/RUNX1-biotin binding, biochemical; Potency, µM (highest dose often 59.8 µM), inactives show at the highest dose activity, negative = inhibition, usual class: inhibitors; 230,000 tested, under 10 active; AID 1477; further: % of control where 0% means no effect
#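 AlphaScreen proximity signal reports loss of binding between His-tagged CBF-beta and biotin-labelled RUNX1, each at 30 nM. Proteins are pre-associated for 20 minutes, compounds added for 15 minutes, then beads for 90 minutes, all at ambient temperature.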
# HPGD block: inhibitors of human 15-hydroxyprostaglandin dehydrogenase (HPGD); purified HPGD, NADH fluorescence kinetic, PGE2 substrate; Potency, µM, inactives show at the top dose activity change, negative = inhibition, most hits filed as inhibitors; hit rate 4.3% among 150,000; AID 894; active means well fitted inhibition curve with a large enough effect, not every such curve was filed as active; inconclusive means small, poorly fitted or top-dose-only effect, or another doubt; inactive means no such curve, though single readings can be large or run the other way; further: potency means the concentration at half of the fitted maximal effect; on the % scale 0 is the no-effect control and ±100 the full control effect
# Target sequence (P15428 whole entry, looked up): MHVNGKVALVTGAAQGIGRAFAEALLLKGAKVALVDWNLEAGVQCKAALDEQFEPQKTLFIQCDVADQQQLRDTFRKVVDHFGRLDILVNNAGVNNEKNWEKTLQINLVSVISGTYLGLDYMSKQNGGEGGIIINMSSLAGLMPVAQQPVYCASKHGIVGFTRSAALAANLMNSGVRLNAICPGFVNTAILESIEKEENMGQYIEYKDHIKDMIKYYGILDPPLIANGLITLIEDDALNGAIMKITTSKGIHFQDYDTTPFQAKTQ
#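 20 nM HPGD preincubated 15 min at room temperature with compound in 50 mM Tris-HCl pH 8, 0.01% Tween 20. Started with 1 mM NAD+ and 30 uM prostaglandin E2; NADH fluorescence (360/450 nm) read 5 times over 30-s intervals, last minus first.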
# HTT ATP protect: Huntington cell model cytoprotection by ATP luminescence; PC12 HTT-Q103 induced, cytoprotection, ATP luminescence, 40 h; Potency, µM (top dose mostly 56.4 µM), for inactives: cytoprotection (ATP increase), actives largely listed as activators; hit rate 0.14% among 230,000; AID 1471; further: potency means the concentration at half of the fitted maximal effect; % of control where 0% means no effect; nearly all actives have a fitted effect of over 45% in size
#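 Rat PC12, Q103 Htt exon1-GFP fusion, ecdysone promoter; tebufenozide inducer 100 nM final; compound titration; qHTS, 1500 cells/well; ATPlite luminescent read.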
# PNC inhibitor: perinucleolar compartment assembly inhibition; PC3M PTB-GFP, PNC prevalence imaging, 16 h; hits give low values; activity change (PNC), negative = inhibition, % at 10 µM; hit rate 3.1% among 140,000;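 active means readout at or below -70, meaning at least 70% loss of cells showing the perinucleolar compartment, a nuclear body marking cancer cells; inconclusive means readout between -30 and a set limit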;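 further: plate controls were DMSO wells for no effect and camptothecin positive control wells for full effect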
#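 Read-out is percentage of cells bearing a perinucleolar compartment, from automated 20x imaging of fixed, Hoechst-stained PC3M PTB-GFP cells. Cells were seeded 4 h, then exposed 16 h to compound (23 nl of library stock) in duplicate plates.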
# * marks the source's active call; other numbers are inactive results; ? = inconclusive; . = no result given; ! = not confirmed by another sample; [ ] = another dose, or the depositor's remark. Unless noted, the call rests on the fitted dose curve; in most records, active means well fitted curve in the direction sought with a large enough effect; inconclusive means small, poorly fitted or top-dose-only effect, or another doubt; inactive means no such curve, though single readings can be large; an effect the other way counts as inactive or inconclusive.
SMILES,ALDH1A1 block,HttQ103 aggreg,CBFb-RUNX1 inh,HPGD block,HTT ATP protect,PNC inhibitor
COc1cc(/C=N/NC(=O)c2ccc(CSc3nc4ccccc4[nH]3)cc2)cc(OC)c1OC,?,-8.7%,1.2%,?,.,-85.4*
O=[N+]([O-])c1cc2c(cc1/C=N/n1c(-c3ccccc3)n[nH]c1=S)OCO2,12.6µM*,-1.0%,0.7%,3.16µM*,-22.4%,?
CS(=O)(=O)N(CC(=O)NCCC1=CCCCC1)c1ccc2c(c1)OCO2,?,-13.3%,4.3%,-7.0%,-10.1%[0.074 µM],26.7
Cc1cc(C)n(C(=O)/C(C#N)=N/Nc2cc(Cl)cc(Cl)c2)n1,-3.5%,12.6µM*,5.2%,.,-161.4%,.
Cc1c(Br)c([N+](=O)[O-])nn1CC(=O)Nc1ccc(Cc2ccncc2)cc1,?,?,-8.8%,-18.2%,.,-93.1*
COC(=O)c1cc(NC(=O)c2ccc(Cn3cc(Cl)cn3)o2)cc(C(=O)OC)c1,-4.5%,4.1%,5.0%,1.26µM*,-13.6%,19.1
Cc1cc(C)n2nc(SCC(=O)N(C)c3c(N)n(Cc4ccccc4)c(=O)[nH]c3=O)nc2n1,-2.7%,-2.7%,-1.7%,.,23.6%[10 µM],.
O=C(NCc1cccnc1)c1cn(-c2ccccc2)nc1-c1ccccc1,4.47µM*,-7.0%,4.5%,.,-71.4%,.
COc1ccccc1N1C(=O)CC(Sc2ncccc2C(=O)O)C1=O (centres undefined),4.8%,10.0%,2.0%,-7.6%,29.3%[10 µM],-100.0*
CCc1ccc(Nc2cc(=O)n(C3CCCCC3)c(=O)[nH]2)cc1,1.26µM*,-31.4%,4.3%,2.1%,-33.9%,18.2
C=CCc1cccc(/C=N/NC(=O)CN2CCN(Cc3ccccc3)CC2)c1O,.,.,20.3%,.,.,.
O=C(C1=C(O)C(=O)N(CCN2CCOCC2)C1c1ccccn1)c1cccs1 (centres undefined),18.9µM*,-6.9%,-2.8%,-5.0%,-3.1%[0.074 µM],30.4
Cc1cccc(/N=C/c2sc3ccccc3c2O)n1,-10.7%,0.6%[9.22 µM],-3.9%,.,5.4%[10 µM],.
CC(=O)Nc1nc(NC(C)=O)c2[nH]c(CO)nc2n1,13.6%[13.5 µM],.,.,-0.5%,-18.2%[10 µM],.
CC(=O)OC[C@@H]1O[C@H](C/C=N\O[C@@H](C)CN2CCCCc3nc(C)c(C)cc32)C=C[C@@H]1OC(C)=O,-7.5%[13.5 µM],.,4.6%[13.1 µM],.,2.9%[10 µM],.
CC1CCN(C(=O)CSc2nc3ccccc3c(=O)[nH]2)CC1,?,-2.8%[9.22 µM],1.8%,.,-5.5%[10 µM],.
O=c1cc(O)n(-c2ccc(F)cc2)c(=S)[nH]1,3.8%,15.1%[9.22 µM],1.3%,28.2µM*,14.8%,-18.4
Cc1ccn2c(CCc3nnc4cc(C)ccn34)nnc2c1,5.6%[13.5 µM],.,.,-1.3%,-6.9%[10 µM],.
CCc1cccc2c1NC(=O)C2(O)CC(=O)c1cccs1 (centres undefined),14.1µM*,0.5%[9.22 µM],1.4%,.,-8.7%,.
O=C(NCCSCc1c(F)cccc1Cl)c1ccc(CN2CCOCC2)cc1,3.2%,31.7%,8.3%,-9.0%,7.7%[0.074 µM],31.4
O=C(NC(=S)Nc1cccc(Cl)c1N1CCCC1)c1ccc(-c2cccc([N+](=O)[O-])c2)o1,28.2µM*,?,-2.3%,-23.9%,-51.3%,-3.0
Cc1ccccc1-n1nnnc1SCC(=O)c1c(N)n(C)c(=O)n(C)c1=O,0.355µM*,2.4%[9.22 µM],13.8%,.,-0.7%[10 µM],.
CCOc1ccccc1OCCCOc1ccc(C)cc1Cl,1.6%,21.0%,?,.,-16.0%,2.5
O=P(c1ccccc1)(c1ccccc1)c1nc(-c2ccccc2)oc1N1CCOCC1,.,-27.6%[9.22 µM],-11.4%,.,20.7%[10 µM],.
COc1ccc(NC(=S)Nc2ccccc2)cc1,4.3%[13.5 µM],4.9%[9.22 µM],9.2%,-1.2%,13.8%[10 µM],.
SMILES,ALDH1A1 block,HttQ103 aggreg,CBFb-RUNX1 inh,HPGD block,HTT ATP protect,PNC inhibitor
CCCCC(=O)Nc1sc2c(c1C(N)=O)CCC2,?,-18.3%,4.4%,-1.7%,0.8%[10 µM],28.0
COc1ccc(N=N/C(=C\O)C(=O)c2cccs2)cc1,14.1µM*,-10.7%,?,.,?,.
COc1cc(OC)c(C2CC(=O)N3CN(c4ccccc4C)CSC3=C2C#N)cc1OC (centres undefined),3.98µM*,23.6%,-5.0%,8.91µM*,2.8%[10 µM],-18.3
CCNc1ncc2ncc(=O)n(C)c2n1,?,.,.,?,-7.8%,.
NC(=NCc1ccc(Cl)c(Cl)c1)NC(=O)c1nc(Cl)c(N)nc1N,?,.,-9.8%,?,-6.8%[1.9 µM],.
CN(C)CCNS(=O)(=O)N(C)C,?,.,.,-4.1%,-14.2%[10 µM],.
COc1ccccc1-n1cnnc1SCC(=O)Nc1ncc(Cl)cc1Cl,4.47µM*,-9.2%,0.1%,-4.3%,1.5%,?
Fc1ccccc1C(c1nnnn1C1CCCC1)N1CCN(Cc2ccccc2)CC1 (centres undefined),?,1.7%,8.0%,1.9%,16.5%[1.9 µM],-22.7
NC(C(=O)O)C(CC(=O)O)c1ccc(Cl)cc1 (centres undefined),-0.4%,.,4.3%,.,-12.3%,.
COc1ccc(C(=O)CN2CCN(S(=O)(=O)c3cccc([N+](=O)[O-])c3)CC2)cc1,10µM*,16.8%,-0.3%,-13.0%,28.8%[10 µM],-16.4
CC(C)OCCCNc1ncc2c(n1)CC(c1ccc(N(C)C)cc1)CC2=O (centres undefined),8.91µM*,-0.2%,8.1%,-17.3%,33.3%[10 µM],24.0
C=CCN=C1SC(CC)C(=O)N1S(=O)(=O)c1ccc(C)cc1 (centres undefined),6.31µM*,-17.3%,7.3%,-4.9%,14.2%,-0.6
CCCCCCOc1ccc(C(=N)N(CCCC)CCCC)c2ccccc12,.,?,.,.,-98.7%,.
Cc1nn(C2CCS(=O)(=O)C2)c(Cl)c1/C=C/C(=O)OCC(=O)Nc1ccccc1OC(F)F (centres undefined),7.2%,2.8%,1.6%,-10.9%,4.6%,-19.4
O=C(CSc1n[nH]c(-c2ccco2)n1)N1c2ccccc2Sc2ccccc21,7.94µM*,-9.1%,-18.2%,12.6µM*,-0.7%,?
O=C(/C=C/c1ccc(-c2ccccc2[N+](=O)[O-])o1)c1ccc(Br)cc1,7.08µM*,-21.7%,-10.8%,-22.9%,0.7%[10 µM],?
CCCCN(CCCC)S(=O)(=O)c1ccc(C(=O)Nc2nnc(COC)o2)cc1,15.2%,11.2µM*,-4.1%,-2.6%,-80.6%,3.7
COc1ccc(C)cc1N(CC(=O)Nc1cccnc1)S(=O)(=O)c1ccccc1,12.0%,4.0%[9.22 µM],-3.4%,.,-2.6%[10 µM],.
COCC(=O)Nc1cc([N+](=O)[O-])ccc1OC,6.6%,10.4%,-5.2%,-3.9%,6.0%[0.074 µM],-19.0
COc1ccc(CNCc2cccc(Oc3ccccc3)c2)cc1,14.1µM*,2.82µM*,-26.3%,.,-54.3%,.
CCCCCCCC/C=C/CCCCCCCC(=O)NCCOP(=O)(O)O,.,.,-18.7%,.,.,.
CC(=O)N1CCc2ccc(C(=O)CN3CCN(c4cccc(C)c4C)CC3)cc21,8.91µM*,23.7%,-7.3%,-24.4%,-1.3%[0.074 µM],-3.5
O=C(NCC(F)(F)F)N1CCOCC1,3.2%,-13.3%,-0.6%,-5.8%,37.6%[10 µM],-29.9
NCCC[C@@H](CC(=O)N[C@@H]1CCNC[C@H]1C(=O)N[C@H](CC(=O)N[C@@H](CCC(=O)O)CC(=O)O)Cc1ccccc1)NC(=O)C[C@H](Cc1ccccc1)NC(=O)[C@@H]1CCCC[C@H]1N,-7.3%,.,-0.1%,-4.2%,-11.8%[1.9 µM],.
